Compounds with a hit are over-represented: about 19% of the library has one in this group of screens.
TDP1 block: TDP1 (human) enzyme inhibition. recombinant TDP1, AlphaScreen DNA substrate cleavage. Q9NUW8. 0.28% of 350,000 active. Potency, µM (doses to about 130 µM), without a hit: at the highest dose activity change, negative = inhibition, actives largely listed as inhibitors; also: potency is read from the fitted curve at half-maximal effect; % is scaled to controls: 0 for no effect and ±100 for the full control effect; nearly all actives have a fitted effect of over 40% in size
Target sequence (Q9NUW8 whole entry, looked up): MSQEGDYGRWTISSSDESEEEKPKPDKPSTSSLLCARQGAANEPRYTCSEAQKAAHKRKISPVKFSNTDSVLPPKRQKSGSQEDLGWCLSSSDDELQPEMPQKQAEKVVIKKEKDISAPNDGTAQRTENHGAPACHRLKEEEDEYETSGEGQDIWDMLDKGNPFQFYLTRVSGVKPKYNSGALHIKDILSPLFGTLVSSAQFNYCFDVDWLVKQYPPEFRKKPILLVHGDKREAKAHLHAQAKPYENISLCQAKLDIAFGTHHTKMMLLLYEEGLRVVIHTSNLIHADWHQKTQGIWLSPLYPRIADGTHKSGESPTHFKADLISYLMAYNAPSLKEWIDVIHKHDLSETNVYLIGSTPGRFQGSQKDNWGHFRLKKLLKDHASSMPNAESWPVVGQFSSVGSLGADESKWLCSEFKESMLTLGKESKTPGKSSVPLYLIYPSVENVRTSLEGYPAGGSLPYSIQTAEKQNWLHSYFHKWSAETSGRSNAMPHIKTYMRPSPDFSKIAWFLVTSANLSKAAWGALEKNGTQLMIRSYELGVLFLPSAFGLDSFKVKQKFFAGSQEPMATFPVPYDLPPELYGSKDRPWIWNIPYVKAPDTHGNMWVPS
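Recombinant human Tdp1 (E. coli-expressed, 1 nM final) preincubated with compounds 15 min at room temperature, then 5'-biotin/3'-phosphotyrosine-FITC DNA substrate (15 nM final) added for 5 min. AlphaScreen beads (10 ug/ml final) added 10 min; cleavage lowers signal.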
TDP1 cell noCPT: qHTS for Inhibitors of human tyrosyl-DNA phosphodiesterase 1 (TDP1): qHTS in cells in absence of CPT | DT40 Tdp1-/- hTDP1 cells, no CPT, ATP luminescence, 48 h | Potency, µM (titrated, usually from 46.2 µM), for inactives: top-dose activity change, negative = growth inhibition, actives largely listed as inhibitors | 15% of 420,000 active | AID 686978, 2013; also: potency is read from the fitted curve at half-maximal effect; % is scaled to controls: 0 for no effect and ±100 for the full control effect; nearly all actives have a fitted effect of over 55% in size
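Stably hTDP1-transfected Tdp1-null chicken DT40 cells were treated with library compounds minus camptothecin and grown for at least 48 hr at 37 °C, after which cellular ATP was quantified by luminescence.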
IL1B secr inh: blocks inflammasome-driven IL-1 beta release; THP-1 LPS/ATP IL-1B secretion, AlphaLISA, 16 h; active compounds read low; activity change, % at 57.5 µM; 4.7% of 360,000 active; in the data active = activity change below about -50%; inconclusive = mostly about -30% to -49%; also: % is scaled to controls: 0 for no effect and ±100 for the full control effect
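THP-1 cells pretreated 1 hr with compounds (up to 57.5 uM final), then stimulated with LPS (250 ng/mL final) plus ATP (1.25 mM final); secreted IL-1B measured by AlphaLISA after 16 hr, decreased signal indicating inhibition.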
TDP1 cell CPT: DT40-hTDP1 cell growth loss with CPT. Potency, µM (series often up to 46.2 µM), inactives show at the highest dose activity change, negative = growth inhibition, actives largely listed as inhibitors. 12% of 420,000 active. AID 686979. chicken DT40 Tdp1-/-;hTDP1 cells + 20 nM CPT, ATP luminescence, 48 h; also: potency is read from the fitted curve at half-maximal effect; % is scaled to controls: 0 for no effect and ±100 for the full control effect; nearly all actives have a fitted effect of over 55% in size
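Chicken DT40 Tdp1-/- cells stably complemented with human TDP1 were seeded at 400 cells/well in medium containing 20 nM camptothecin, exposed to pin-transferred compounds, and grown at 37 °C for at least 48 hr. Viability was read as ATP luminescence.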
HepG2 tox: counter-screen for TGF-b inhibitors: cytotoxicity in HepG2 cells. HepG2 CAGA-GFP viability, ATP luminescence, 18 h. Potency, µM (top dose mostly 46.1 µM), without a hit: top-dose activity change, negative = cytotoxicity, most hits filed as cytotoxic. 0.76% of 410,000 active. AID 588856; also: potency is read from the fitted curve at half-maximal effect
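CellTiter-Glo luminescence gave cytotoxicity after 18 hours at 37 degrees C. The cells were HepG2 CAGA-GFP in 1% FBS DMEM, stimulated with 500 pg/mL TGF-beta after compound addition. %Activity was normalised to no-cell wells (complete cell-killing) and DMSO (no toxicity), and curves were fitted and classified.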
TGFb inhibitor: TGF-b pathway inhibition | Potency, µM (doses to about 46.1 µM), without a hit: at the highest dose activity, negative = inhibition, hits mostly inhibitors | AID 588855 | 1.2% of 410,000 active | HepG2 CAGA-GFP TGF-b/SMAD3 reporter, GFP fluorescence, 18 h; TGF-beta stimulated, 500 pg/mL final; also: potency is read from the fitted curve at half-maximal effect; % is scaled to controls: 0 for no effect and ±100 for the full control effect; nearly all actives have a fitted effect of over 65% in size
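TGF-beta reporter screen: HEPG2 CAGA-GFP, 1% FBS, 500 pg/mL TGF-beta final, 18 h; per-cell GFP summed per well; curves fitted and categorized by class.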
* hit, by the source's call; ? = inconclusive; / = not tested or not shown; ! = a repeat was not active; [ ] = another dose, or the depositor's remark. Unless noted, calls follow the shape of the dose curve; as a rule, active = well fitted curve in the direction sought with a large enough effect; inconclusive = small, poorly fitted or top-dose-only effect, or another doubt; inactive = no such curve, though single readings can be large; an effect the other way counts as inactive or inconclusive.

SMILES | TDP1 block | TDP1 cell noCPT | IL1B secr inh | TDP1 cell CPT | HepG2 tox | TGFb inhibitor
CC(=O)N1c2ccccc2S(=O)(=O)c2c1ccc1ccccc21 | / | -3% | ? | 0% | -1% | -11%
CCOC(=O)C1CCN(C(=O)C2COc3ccccc3C2)CC1 (stereo not drawn) | 4% | -16% | / | 0% | -10% | -26%
COc1ccc(/C=C2\SC(=O)N(CCNC(=O)C3=COCCO3)C2=O)cc1 | / | 1.3µM* | 15 | 1.3µM* | 5% | -3%
CC(C)(C)c1ccc(-c2noc(CCC(=O)N3CCOCC3)n2)cc1 | 4% | 18µM* | 22 | ? | 16% | -23%
COc1ccccc1OCC(=O)N(Cc1ccc(N(C)C)cc1)CC1CCCO1 (stereo not drawn) | 7% | 15µM* | / | 23µM* | -4% | -15%
COC(=O)[C@@H](Cc1ccc(O)cc1)NC(=O)[C@H]1CCC(=O)N1C(=O)OCc1ccccc1 | / | 0% | 20 | 12% | 1% | 16%
CCCCN(C)C(=O)Cn1cnc2sc(C)c(S(=O)(=O)N3CCN(c4ccccc4OC)CC3)c2c1=O | 6% | 23µM* | 11 | 23µM* | 3% | 1%
O=C(NCCNC(=O)c1ccco1)c1ccc(Cl)c(Cl)c1 | 10%[0.0935 µM] | -15% | 46 | -11% | 8% | 13%
CN(C)CCNc1cccc2sc3ccc(O)cc3c(=O)c12 | / | 0.33µM* | -95* | 0.18µM* | -58% | 4.5µM*
Cc1cc(O)c(C(C)(C)C)cc1Sc1cc(C(C)(C)C)c(O)cc1C | 18% | / | / | / | / | /
O=C(Nc1ccccc1Cl)C1(c2ccccc2)CC1(Cl)Cl (stereo not drawn) | 3% | 12µM* | 7 | -18% | -14% | -22%
CCOc1cc(S(=O)(=O)N2CCN(C(=O)c3ccco3)CC2)ccc1F | 1% | ? | -5 | -9% | -40% | -16%
OCC1CCCN(c2nc3cc4c(cc3cc2CNCc2cccc(C(F)(F)F)c2)OCO4)C1 (stereo not drawn) | / | -17% | / | -4%[9.04 µM] | / | /
COc1cc(C(=O)OCc2cc(=O)n3nc(C4CCCCC4)sc3n2)cc(OC)c1OC | 5% | 10µM* | / | 12µM* | 2% | 4%
CCCCN1C(=S)NC[C@@H]1Cc1cccc2ccccc12 | 6% | ? | 13 | ? | -15% | -14%
CCCCn1c(=S)[nH]c2ccc(N3CCOCC3)cc2c1=O | -1% | / | / | / | / | /
NC(=O)c1cccnc1Oc1ccc(Cl)cc1 | -4% | -22% | -2 | 8% | -6% | 23%
CN(C)CCCN1c2ccccc2Sc2ccccc21 | 11% | 18µM*! | ? | 16µM* | -7% | 7%
CCOC(=O)c1c(CCl)nc2ccccc2c1-c1ccccc1 | 8% | 23µM* | -19 | 13µM* | -3% | -16%
Cc1cc(N2CCCC2)c(F)cc1/C=C\[N+](=O)[O-] | -10% | ? | -68* | 23µM* | -44% | 11µM*
COc1cc(NC(=O)c2sc3nc4n(c(=O)c3c2C)CCCCC4)cc(OC)c1OC | 4% | ? | / | ? | -22% | -15%
CCC1CN(Cc2cccn2-c2ccccn2)Cc2cc(OC)ccc2O1 (stereo not drawn) | / | ? | / | -9%[9.04 µM] | / | /
O=C(NCCCn1ccnc1)c1cc2cc([N+](=O)[O-])ccc2oc1=O | -3% | ? | 16 | ? | -18% | -15%
CCOc1cc(N2CCOCC2)c(OCC)cc1NC(=O)CC12CC3CC(CC(C3)C1)C2 | -7% | 18µM* | -10 | 13µM* | -10% | ?
CCOc1ccc2nc(NC(=O)CS(=O)(=O)c3ccc(Cl)cc3)sc2c1 | 5% | 16µM* | / | ? | -62% | 0%
SMILES | TDP1 block | TDP1 cell noCPT | IL1B secr inh | TDP1 cell CPT | HepG2 tox | TGFb inhibitor
CCC[C@@H](CN1CCC[C@H]1CN1C(N)=NC[C@@H]1Cc1ccccc1)N1C[C@@H](Cc2ccccc2)N(CCc2ccc(Cl)c(Cl)c2)C1=N | 3% | ? | -53* | ? | 5% | -11%
Oc1[nH]c2ccc(Br)cc2c1N=NC(=S)Nc1ccc(F)cc1 | 9% | 2.9µM* | -2 | 1.3µM* | -65% | 10µM*
Brc1ccc2c(c1)CNc1c(ncnc1N1CCOCC1)O2 | 6% | ? | -12 | 16µM* | -4% | -1%
O=C(C[C@@H]1C/C=C\C[C@@H](Cc2ccc(F)cc2)C(=O)OC[C@@H]2CCCN2C1=O)N[C@H](CO)Cc1ccccc1 | 0% | 23µM* | -21 | ? | -20% | -64%
COc1ccc(/C=N/n2c(SC)nnc(C(C)(C)C)c2=O)cc1OC | 5% | -1% | 11 | 15% | -13% | 4%
CCOC(=O)C1CCCN(C(=O)c2ccc(Cl)c(S(=O)(=O)N3CCCCCC3)c2)C1 (stereo not drawn) | 5% | ? | -14 | -2% | 7% | -16%
CCOc1ccc(Br)cc1S(=O)(=O)Nc1ccc(N2CCOCC2)cc1 | 3% | ? | 14 | ? | -14% | -1%
COc1ccc(C(NC(=O)C2CCN(CCc3ccccc3)CC2)c2ccccn2)cc1 (stereo not drawn) | / | -6% | 0 | -4% | 5% | 11%
COCCNC(=O)c1cc2cc3ccc(OC)cc3nc2o1 | / | 7% | -5 | -4% | 7% | -1%
O=C(C[C@@H]1C/C=C\C[C@H](Cc2ccc(F)cc2)C(=O)OC[C@H]2CCCN2C1=O)N[C@H](CO)Cc1ccccc1 | 1% | 15µM* | -19 | 13µM* | 6% | -1%
Cc1ccc(Cc2c(C)nc3nc(SCC(=O)NCCC(C)C)nn3c2C)cc1 | 6% | 23µM* | / | ? | -4% | 1%
O=C(N/N=C/c1ccc2c(c1)OCO2)c1cc(-c2ccc(F)cc2)nc2ccccc12 | -1% | 9.2µM* | -1 | 15µM* | 1% | -3%
COc1cccc(C(=O)Nc2cccc(-c3cn4c(C)csc4n3)c2)c1OC | 8% | 16µM* | / | 18µM* | -40% | -5%
Cn1c(=O)cc(Nc2ccc(Cl)cc2)[nH]c1=O | / | 21µM* | 41 | ? | 15% | 26%
COc1cc2cc(C)nc(Cc3cccc4ccccc34)c2cc1OC | 8% | 23µM* | -8 | 15µM* | -24% | ?
O=C1CCN(Cc2ccccc2)CCN1CCOc1ccccc1 | / | 16µM* | -4 | 21µM* | -1% | -4%
Cc1sc2ncn(CC(=O)Nc3ccc(F)cc3Cl)c(=O)c2c1S(=O)(=O)N1CCN(c2ncccn2)CC1 | -3% | -16% | / | -6% | -5% | -22%

Screening results deposited in PubChem BioAssay by National Center for Advancing Translational Sciences (NCATS).
